Luc counter = blocks Kinase-Glo luciferase, a counter-screen artifact. Kinase-Glo luciferase, ATP luminescence, 8 min. AID 1379. Q27757. 200,000 compounds, 0.28% hits. Potency, µM (series often up to 38.3 µM), without a hit: at the highest dose activity change, negative = inhibition, actives largely listed as inhibitors; also: % is scaled to controls: 0 for no effect and ±100 for the full control effect; nearly all actives have a fitted effect of over 60% in size
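Kinase-Glo luciferase light output from ATP and luciferin was measured with 10 uM ATP, within the enzyme's linear range. Buffer: 50 mM imidazole pH 7.2, 50 mM KCl, 7 mM MgCl2, 0.01% Tween 20, 0.05% BSA; luminescence read after 8 min at ambient temperature.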
NPC1 prom act = NPC1 promoter activation; 320,000 compounds, 2.4% hits; AID 485313; Potency, µM (doses to about 9.22 µM), for inactives: at the highest dose activation, most hits filed as activators; Huh7 NPC1 promoter luciferase reporter, 24 h; also: % of control where 0% means no effect; nearly all actives have a fitted effect of over 60% in size
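Quantitative HTS used a cell-based reporter: Huh7 cells stably bearing the NPC1 promoter upstream of luciferase were treated with compounds for 24 h, and promoter activation was read as luminescence.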
FLuc counter = firefly luciferase modulation, counter-screen for miR-21 project; P08659; purified FLuc, Km substrates, luminescence inhibition; Potency, µM (highest dose often 57.5 µM), inactives show at the top dose activity change, negative = inhibition, most hits filed as inhibitors; 360,000 compounds, 6.9% hits;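 also: plate controls were vehicle for no effect and reference inhibitor for full effect; nearly all actives have a fitted effect of over 55% in size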
Target sequence (P08659 whole entry, looked up): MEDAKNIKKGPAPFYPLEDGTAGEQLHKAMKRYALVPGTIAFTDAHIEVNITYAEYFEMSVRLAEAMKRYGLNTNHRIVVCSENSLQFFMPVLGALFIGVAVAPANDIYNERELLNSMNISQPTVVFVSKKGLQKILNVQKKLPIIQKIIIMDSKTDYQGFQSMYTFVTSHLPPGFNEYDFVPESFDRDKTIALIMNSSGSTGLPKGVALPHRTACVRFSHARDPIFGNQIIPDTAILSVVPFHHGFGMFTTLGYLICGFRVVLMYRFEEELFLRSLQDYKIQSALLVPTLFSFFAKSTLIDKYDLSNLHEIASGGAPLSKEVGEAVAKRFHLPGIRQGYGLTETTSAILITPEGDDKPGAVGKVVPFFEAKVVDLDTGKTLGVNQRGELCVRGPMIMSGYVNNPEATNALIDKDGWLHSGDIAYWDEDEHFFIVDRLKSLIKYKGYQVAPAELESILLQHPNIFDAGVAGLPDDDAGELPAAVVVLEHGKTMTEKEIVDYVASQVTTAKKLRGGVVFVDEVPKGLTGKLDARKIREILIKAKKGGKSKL
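Purified P. pyralis luciferase, 10 nM final, with Km-level 10 uM D-luciferin and 10 uM ATP in 50 mM Tris acetate pH 7.5, 10 mM Mg acetate, 0.01% Tween-20, 0.05% BSA; 6-point qHTS titration about 60 µM downward; luminescence read.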
SMN2 splice up = increases expression of the SMN2 splice variant | HEK293 SMN2-luciferase splicing reporter, luminescence, 30-36 h | Potency, µM (top dose mostly 46.1 µM), without a hit: at the highest dose activity change, positive = activation, hits mostly activators | 210,000 compounds, 2.8% hits; also: % of control where 0% means no effect; nearly all actives have a fitted effect of over 55% in size
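qHTS luciferase splicing reporter: luminescence rises when SMN2 exon 7 is included in transfected HEK293 cells. Compound exposure lasted 30-36 h at 37C, with 4.5 mM final sodium butyrate as control, followed by a ONE-Glo read.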
ELG1 genotoxic = genotoxicity induction in ELG1-luciferase HEK293T cells. Potency, µM (doses to about 46 µM), without a hit: top-dose activity change, positive = activation, hits mostly activators. HEK293T ELG1-luciferase reporter, luminescence, 16 h. 330,000 compounds, 1.3% hits; also: % of control where 0% means no effect; nearly all actives have a fitted effect of over 60% in size
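HEK293T cells expressing luciferase-tagged ELG1 were exposed to compound or DMSO vehicle for 16 hr at 37 °C and 5% CO2. Luciferase activity was then measured with ONE-Glo after 30 min at room temperature.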
Rab9 prom act = activators of Rab9 promoter | Huh7 Rab9 promoter-luciferase reporter, luminescence, 24 h | Potency, µM (highest dose often 9.22 µM), for inactives: at the top dose activation, negative = inhibition, most hits filed as activators | 320,000 compounds, 2.8% hits; also: % of control where 0% means no effect; nearly all actives have a fitted effect of over 60% in size
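Huh7 reporter line, Rab9 promoter upstream of luciferase. Compound exposure 24 h at 37 °C in reduced-serum medium with 10% FBS. Read-out: luminescence.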
* hit, by the source's call; ? = inconclusive; . = no result shown; [ ] = dose if it differs, or a comment. In the library only some 7.4% were active in any assay of this set; here they are far more common. Calls follow the shape of the dose curve; as a rule, active = well fitted curve in the direction sought with a large enough effect; inconclusive = small, poorly fitted or top-dose-only effect, or another doubt; inactive = no such curve, though single readings can be large; an effect the other way counts as inactive or inconclusive. Potency is read from the fitted curve at half-maximal effect.

SMILES | Luc counter | NPC1 prom act | FLuc counter | SMN2 splice up | ELG1 genotoxic | Rab9 prom act
Cc1ccc(N(Cc2ccccc2)C(=O)c2cccc(F)c2)cc1 | . | -1% | 13µM* | . | 18% | -7%
COc1ccc(OC)c(NC(=O)Nc2nnc(N3CCC(C)CC3)s2)c1 | 2% | 0% | 24µM* | -10% | 3% | -3%
Cn1c(=O)c(C(=O)Nc2ccccc2S(N)(=O)=O)c(O)c2ccccc21 | . | ? | ? | . | 12% | ?
Cc1ccc(NC(=O)CSc2nccn2Cc2ccco2)cc1 | . | ? | 19µM* | . | ? | 4.5µM*
CCN(CC)S(=O)(=O)c1cc(-c2nnc(-c3ccc(Br)cc3)o2)ccc1Br | 1% | -4% | -7% | -62% | 0% | -5%
CCCc1c(OCC(O)COc2ccc3c(=O)cc(C(=O)O)oc3c2CCC)ccc(C(C)=O)c1O (stereo not given) | 3%[39.9 µM] | . | . | . | . | .
Cc1cc(=O)n2[nH]c(=O)c(N=Nc3ccccc3)c2[nH]1 | -10% | -1% | ? | -4% | 9% | -2%
Cc1occc1C(=O)NNC(=S)Nc1ccccc1C(F)(F)F | -2% | ? | -18% | ? | 4% | 2.8µM*
Cc1ccc(NC(=O)Cc2nnc(SCC(=O)Nc3ccccc3)n2C)cc1 | 1% | 1% | 19µM* | 5% | 0% | -6%
CCCNC(=O)c1cc(-c2ccc(Br)cc2)on1 | -4% | 2.2µM* | ? | ? | ? | 2.2µM*
O=C(Nc1cccc(C(F)(F)F)c1)c1cc(-c2ccc3c(c2)OCCO3)on1 | . | . | 1.5µM* | . | . | .
N/C(=N\OC(=O)c1cc(Cl)ccc1Cl)c1cccnc1 | -5% | 14% | 9.5µM* | ? | 21µM* | ?
COc1ccc(S(=O)(=O)c2c(O)c3ccc(C(=O)Nc4ccccc4)cc3[nH]c2=O)cc1 | . | -1% | ? | . | -1% | -2%
Cc1cccc(/C(N)=N/OC(=O)c2ccco2)c1 | ? | ? | 1.9µM* | 16µM* | 2.3µM* | ?
CC(=O)c1cccc(NC(=S)NC(=O)c2ccc(C)cc2Cl)c1 | -2% | 24% | 15µM* | ? | 12% | ?
COc1cc(/C=N/N(C)C)ccc1OC(=O)c1cccs1 | 1% | -6% | 27µM* | 2% | 8% | 10%
Oc1ccc(-c2cccc(-c3ccc(O)cc3)n2)cc1 | 0% | -3% | 17µM* | ? | 11% | 27%
CN[C@@H]1[C@H](O[C@@H]2O[C@H](C)[C@@](O)(CO)[C@H]2O[C@H]2[C@H](O)[C@H](O)[C@H](N=C(N)N)[C@@H](O)[C@@H]2N=C(N)N)O[C@@H](CO)[C@H](O)[C@H]1O | 1%[39.9 µM] | . | . | . | . | .
CCC1CCCCN1C(=O)c1ccc2nc(Cc3ccc(OC)cc3)oc2c1 (stereo not given) | . | ? | 19µM* | . | ? | 3.5µM*
CCOc1ccc(N2C(=O)c3[nH]nc(-c4ccc(OC)cc4)c3C2c2cccs2)cc1 (stereo not given) | . | . | -3% | 4% | . | .
CC(C)CC1NC(=O)N(CC(=O)c2ccc3c(c2)OCCO3)C1=O (stereo not given) | 7% | 2.8µM* | 11µM* | 13µM* | ? | 1.1µM*
COc1cc(NC(=O)N2CCN(c3cc(-c4noc(C)n4)ccc3C)CC2)cc(OC)c1OC | . | . | -7% | . | . | .
Cc1ccccc1Nc1c(-c2ccc(N3CCOCC3)cc2)nc2ncccn12 | 3% | 14% | 11µM* | -11% | -6% | -1%
COc1cccc(N(Cc2nnc3n2CCCCC3)C(=O)Nc2cccc(Cl)c2)c1 | . | . | -5% | . | . | .
COc1ccc(CNC(=O)C2=C(C)C(=O)OC23CCN(C(C)=O)CC3)cc1 | . | . | -3% | . | . | .
SMILES | Luc counter | NPC1 prom act | FLuc counter | SMN2 splice up | ELG1 genotoxic | Rab9 prom act
CCOc1ccc(NC(=O)c2ccco2)c([N+](=O)[O-])c1 | 0% | 2µM* | 2.4µM* | 14µM* | ? | 1.6µM*
CCc1c(C)nc(SCC(=O)c2cccs2)c(C#N)c1C | 4% | 3.2µM* | 2.7µM* | 16µM* | 9.2µM* | ?
O=C(Nc1ccc(N2CCCCC2)cc1)c1ccccn1 | 7.9µM* | ? | 0.067µM* | -77% | ? | ?
O=C(Nc1ccccc1Cl)C1CC(=O)n2c(nc3ccccc32)N1 (stereo not given) | -1% | -7% | -1% | 3% | ? | -7%
O=C(CC(=O)c1ccccc1)Nc1ccccn1 | . | 2.5µM* | 11µM* | . | 15µM* | 1.8µM*
CCOCCn1ccc2c(OCC(=O)Nc3cccc(F)c3)cccc2c1=O | . | . | -2% | . | . | .
COc1ccc(C(=O)Oc2ccc3ccc(=O)oc3c2)cc1OC | . | 1% | -7% | . | 0% | 2%
Cc1ccc(NC(=O)Nc2ccc(F)c(Cl)c2)cc1 | 4% | ? | 4.3µM* | 13µM* | 8% | ?
COc1ccc(-c2nc3ccccc3s2)cc1NC(=O)c1cccc([N+](=O)[O-])c1C | . | . | 3.4µM* | 11µM* | . | .
O=C(Nc1ccc2cn[nH]c2c1)c1c(Cl)cccc1Cl | 2% | 0% | -5% | -2% | -3% | -2%
Cc1cc(NC(=O)c2ccccc2F)cc(C)c1OCC(=O)N1CCOCC1 | . | -1% | 9.5µM* | . | 7% | 13%
COc1cc(SC)ccc1C(=O)Nc1nc(C)cc(C)n1 | . | ? | ? | . | 3% | ?
C=C(C)C1CC=C(C)/C(=N/NC(=O)c2cccs2)C1 (stereo not given) | 2% | ? | 4.8µM* | ? | ? | ?
O=C(CSc1ccc2nc(-c3ccccc3)cn2n1)Nc1ccccc1C(F)(F)F | . | . | -11% | . | . | .
CCOc1ccc(C(=O)c2cn(CC(=O)Nc3ccc(F)cc3)c3cc4c(cc3c2=O)OCCO4)cc1 | . | . | -8% | 1% | . | .
Cc1c(Cl)cccc1NC(=O)CSc1nc(=O)[nH]c2c1CCCC2 | . | . | -5% | . | . | .
COc1ccc(NC(=O)NCCC2=CCCCC2)cc1 | -1% | 4µM* | ? | 13µM* | ? | 2.8µM*
CCc1ccc(-n2c(=O)c3sc4ccccc4c3n(CC(=O)N(CC)Cc3ccccc3)c2=O)cc1 | . | . | 4% | 0% | . | .
CN(C)c1ccccc1C(=O)c1ccccc1N(C)C | -4% | -12% | 19µM* | 5µM* | 21µM* | -11%
CCOC(=O)c1c(C)c(C(=O)NCc2ccc(Cl)cc2)c(C)n1C | . | . | -6% | -6% | . | .

Bioassay records from PubChem BioAssay.
